# Laboratory results taken from PubChem BioAssay.
# Several values for one entry are separate records, joined by “and”; a condition that tells them apart may be missing. Equal entries are not always repeated. Activity calls are given as the source filed them. Unless noted, no rule for the calls is given here.
# Assays:
# [1] = resazurin metabolic signal in HepG2 cells – cell-based, resazurin fluorescence, 24 h, PK04 Diversity Set, profiling panel (AID 1172); conditions: HepG2 viability, higher = more signal
# [2] = budding yeast growth changes without added modifier – OD600, strain BY4716, 24 h, basal condition, primary screen (AID 1173); conditions: S. cerevisiae BY4716 growth, OD600, 24 h; higher = more signal, called active from +8 up or from −8 down
# [3] = viability profiling in MM1S myeloma cells – cell-based, resazurin fluorescence, basal, 24 h, PK04 Diversity Set, profiling panel (AID 1174); conditions: higher = more signal, called active from +8 up or from −8 down;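 also: MM1S multiple myeloma cell line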
# [4] = target: Dihydroorotate dehydrogenase (quinone), mitochondrial (Plasmodium falciparum (isolate 3D7)) (UniProt Q08210); test: inhibition of P. falciparum DHODH – biochemical, C-terminal His tag, absorbance 600 nm, primary screen (AID 1175); conditions: PfDHODH enzyme, DCIP absorbance 600 nm; higher = more signal, called active from +8 up or from −8 down;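 also: recombinant parasite enzyme with a five histidine tag at its C terminus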
# [5] = inhibition of PAO1 biofilm formation – strain PAO1, LB-PBS medium, absorbance 600 nm, primary screen (AID 1176); conditions: P. aeruginosa PAO1 growth/biofilm, A600, 12 h; higher = more signal
# [6] = growth modulation of vineyard yeast isolate – strain RM11-1a, OD600, basal, 24 h, primary screen (AID 1177);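 also: cultures grown under basal conditions with no added stressor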; conditions: S. cerevisiae RM11-1a growth, OD600, 24 h; higher = more signal, called active from +8 up or from −8 down
# [7] = growth of efflux-deficient E. coli DRC39 – strain DRC39, OD650, 24 h, E. coli filamentation inducers, primary screen (AID 1178);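 also: growth measured as culture turbidity by optical density at 650 nm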; conditions: E. coli DRC39 acrAB, higher = more signal, called active from +8 up or from −8 down
# [8] = growth of efflux-deficient E. coli DRC39 – strain DRC39, OD650, 48 h, E. coli filamentation inducers, primary screen (AID 1179);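 also: screen aims at cell division blockers that make cells filament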; conditions: E. coli DRC39 delta-acrAB growth, higher = more signal, called active from +8 up or from −8 down
# [9] = viability profiling in RPMI8226 myeloma cells – cell-based, resazurin fluorescence, basal, 24 h, PK04 Diversity Set, profiling panel (AID 1180); conditions: higher = more signal;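 also: RPMI8826 multiple myeloma cell line at 5000 cells per well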
# [10] = target: E3 ubiquitin-protein ligase XIAP (Homo sapiens) (UniProt P98170); test: small molecules binding XIAP protein – biophysical, small-molecule microarray, fluorescence 635 nm, primary screen (AID 1181); conditions: higher = more signal;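 also: score merges 667 nm emission and signal to noise over triplicate slides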
# [11] = tested on: XIP peptide (Xip251-270) binding; test: XIP fragment 251-270 binding compounds – biochemical, small-molecule microarray, fluorescence 635/667 nm, 0.1 µg/mL protein, primary screen (AID 1182); conditions: fluorescent protein binding, 635 nm, higher = more signal, called active from +8 up or from −8 down
# [12] = tested on: XIP peptide (Xip251-270); test: compounds binding XIP fragment 251-270 – biochemical, small-molecule microarray, fluorescence 635/667 nm, 0.5 µg/mL protein, primary screen (AID 1183); conditions: fluorescence 635 nm, higher = more signal
# [13] = blood-stage malaria parasite viability loss – strain 3D7, DAPI fluorescence, 100 nL, primary screen (AID 1184);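 also: parasites grown inside human red blood cells in medium with human serum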; conditions: P. falciparum 3D7 growth, 3 d, higher = more signal
# [14] = target: Homeobox protein Hox-A13 (Mus musculus) (UniProt Q62424); test: disruptors of Hoxa13 oligonucleotide interaction – biochemical, fluorescence polarization, labeled oligonucleotide, primary screen (AID 1185); conditions: Hoxa13:DNA binding, 15 min, higher = more signal, called active from +8 up or from −8 down
# [15] = blockers of DNA damage checkpoint Chk1 activation – imaging, HeLa, hydroxyurea, phospho-Chk1 antibody, percent positive cells, primary screen (AID 1186); conditions: hydroxyurea-induced phospho-Chk1 immunofluorescence imaging, higher = more signal
# [16] = blockers of DNA damage checkpoint Chk1 activation – imaging, HeLa, hydroxyurea, phospho-Chk1 nuclear intensity, primary screen (AID 1187); conditions: hydroxyurea-induced phospho-Chk1 immunofluorescence imaging, higher = more signal
# Sequence of Homeobox protein Hox-A13 (Mus musculus) (Q62424 whole entry, looked up): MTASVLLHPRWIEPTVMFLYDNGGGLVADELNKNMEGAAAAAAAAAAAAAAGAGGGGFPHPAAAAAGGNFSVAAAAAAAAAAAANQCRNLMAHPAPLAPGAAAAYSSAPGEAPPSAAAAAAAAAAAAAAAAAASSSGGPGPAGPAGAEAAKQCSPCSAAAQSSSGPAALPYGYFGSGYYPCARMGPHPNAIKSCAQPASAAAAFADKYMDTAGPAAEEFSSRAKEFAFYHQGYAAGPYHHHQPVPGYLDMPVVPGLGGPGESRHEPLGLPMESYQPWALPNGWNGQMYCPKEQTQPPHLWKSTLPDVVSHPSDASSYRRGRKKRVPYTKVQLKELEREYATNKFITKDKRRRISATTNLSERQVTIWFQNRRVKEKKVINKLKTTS
# Sequence of Dihydroorotate dehydrogenase (quinone), mitochondrial (Plasmodium falciparum (isolate 3D7)) (Q08210 whole entry, looked up): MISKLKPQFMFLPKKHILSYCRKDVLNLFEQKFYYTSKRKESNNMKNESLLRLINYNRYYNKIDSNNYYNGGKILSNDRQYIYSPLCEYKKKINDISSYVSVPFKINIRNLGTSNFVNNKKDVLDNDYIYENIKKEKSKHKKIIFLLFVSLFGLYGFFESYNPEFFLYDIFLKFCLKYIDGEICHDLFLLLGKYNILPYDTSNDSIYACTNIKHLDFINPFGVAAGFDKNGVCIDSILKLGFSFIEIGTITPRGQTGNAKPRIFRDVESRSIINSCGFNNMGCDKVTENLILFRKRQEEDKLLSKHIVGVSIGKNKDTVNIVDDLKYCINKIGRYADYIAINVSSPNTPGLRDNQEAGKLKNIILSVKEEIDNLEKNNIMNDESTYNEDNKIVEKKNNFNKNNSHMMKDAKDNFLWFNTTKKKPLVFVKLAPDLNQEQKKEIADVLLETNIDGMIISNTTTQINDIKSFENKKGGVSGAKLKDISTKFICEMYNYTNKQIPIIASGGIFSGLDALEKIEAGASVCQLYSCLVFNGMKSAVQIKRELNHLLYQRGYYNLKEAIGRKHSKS
# Sequence of E3 ubiquitin-protein ligase XIAP (Homo sapiens) (P98170 whole entry, looked up, the tested form may be a part): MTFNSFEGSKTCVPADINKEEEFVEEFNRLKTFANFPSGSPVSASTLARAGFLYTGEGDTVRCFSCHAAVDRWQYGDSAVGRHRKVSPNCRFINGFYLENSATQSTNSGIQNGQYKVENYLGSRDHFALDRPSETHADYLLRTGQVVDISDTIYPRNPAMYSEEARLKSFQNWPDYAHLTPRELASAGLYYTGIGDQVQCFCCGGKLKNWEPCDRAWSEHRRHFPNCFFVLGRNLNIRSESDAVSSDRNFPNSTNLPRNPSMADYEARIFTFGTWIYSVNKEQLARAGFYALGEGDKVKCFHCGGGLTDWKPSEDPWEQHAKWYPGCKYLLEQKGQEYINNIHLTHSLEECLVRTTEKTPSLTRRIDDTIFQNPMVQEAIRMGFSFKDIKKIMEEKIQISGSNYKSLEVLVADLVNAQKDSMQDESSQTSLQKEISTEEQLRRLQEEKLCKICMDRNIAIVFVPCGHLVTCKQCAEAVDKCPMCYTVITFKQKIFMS
SMILES,z-score [1],z-score [2],z-score [3],composite z-score [4],z-score [5],z-score [6],z-score [7],z-score [8],z-score [9],composite z-score [10],composite z-score [11],composite z-score [12],z-score [13],z-score [14],z-score [15],z-score [16]
CCCC[C@@H]1CN2[C@@H](CC[C@@H](C)[C@@H]2c2ccc(Br)cc2)C(=O)O1,-0.175 and 0.523,-1.57 (inactive) and -1.39 (inactive),0.0509 (inactive) and 0.231 (inactive),0.466 (inactive) and -0.248 (inactive),-0.221 (inactive) and -0.175 (inactive),0.229 (inactive) and -0.0641 (inactive),0.777 (inactive) and 0.606 (inactive),0.535 (inactive) and -1.07 (inactive),0.387 and 0.756,0.0537 and -0.185,0.177 (inactive) and 0.122 (inactive),0.712 and 0.647,0.524 and 0.888,-3.5 (inactive) and -2.53 (inactive),,
COC(=O)[C@H](C)NC(=O)CCC1CC(OC(=O)NCCc2ccc(F)cc2)CC2(CCCC(COC(=O)NCCCN3CCCC3=O)O2)O1 (some centres not stated),-0.704,-0.343 (inactive),0.951 (inactive),0.322 (inactive),-0.977 (inactive),0.492 (inactive),-0.441 (inactive),-0.367 (inactive),0.315,-0.283,0.348 (inactive),0.683,-1.9,-4.1 (inactive),,
Cc1cc2c(nc1C)CCCN2CC(C)ON=C[C@@H](C)[C@H](OCc1ccccc1)C(C)C (some centres not stated),-0.524,-0.0028 (inactive),-0.567 (inactive),0.103 (inactive),-0.172 (inactive),0.776 (inactive),-0.0901 (inactive),-0.549 (inactive),-0.394,0.0546,-0.144 (inactive),-0.0166,0.5,-0.838 (inactive),,
Cc1ccc(S(=O)(=O)N[C@H]2COC(=O)[C@@H](Cc3ccccc3)NC(=O)[C@@H](C)COC(=O)CC=C[C@@H]2C)cc1,0.328 and 0.224,-0.207 (inactive) and -0.631 (inactive),0.0731 (inactive) and -0.209 (inactive),-0.395 (inactive) and -0.412 (inactive),-0.814 (inactive) and -0.479 (inactive),0.0658 (inactive) and 0.0386 (inactive),0.046 (inactive) and -0.0139 (inactive),-0.479 (inactive) and 0.385 (inactive),0.0023 and 0.238,-0.259 and -0.469,0.124 (inactive) and 0.125 (inactive),0.174 and -0.0928,-0.446 and -1.34,0.469 (inactive) and -3.02 (inactive),,
COC(=O)C1=C(C)N(Cc2ccccc2)C2=C(C(C)=O)[C@H](c3ccccc3)[C@@](O)(C(=O)OC)C(=O)N2[C@@H]1c1ccccc1,1.38 and 0.559,-2.41 (inactive) and -3.21 (inactive),1.07 (inactive) and 0.983 (inactive),0.523 (inactive) and -1.82 (inactive),1.08 (inactive),-0.107 (inactive) and -3.5 (inactive),1.32 (inactive) and 0.552 (inactive),0.972 (inactive) and -1.35 (inactive),1.27 and 0.0662,0.0177 and -0.244,0.284 (inactive) and -0.864 (inactive),0.727 and -1.64,0.512 and -0.515,-4.62 (inactive) and 0.136 (inactive),,
COC(=O)C1=C(C)N(Cc2ccccc2)[C@]23O[C@](C(=O)OC)(C(=O)N2[C@@H]1c1ccccc1)[C@H]1C(=O)N(C)C(=O)[C@H]13,0.101 and 1.13,-0.974 (inactive) and -1.6 (inactive),0.856 (inactive) and 0.302 (inactive),0.207 (inactive) and 0.467 (inactive),-1.59 (inactive),1.09 (inactive) and -0.535 (inactive),-0.34 (inactive) and 0.732 (inactive),0.207 (inactive) and 0.764 (inactive),0.389 and -0.0962,0.072 and 2.05,0.0247 (inactive) and -0.317 (inactive),0.706 and -0.282,-0.979 and 0.027,-3.58 (inactive) and -1.73 (inactive),,
C=C(C)C(=O)OC[C@@H]1CN2[C@@H](CC[C@@H](C)[C@@H]2c2ccc(Br)cc2)C(=O)O1,0.726,-3.12 (inactive),0.155 (inactive),0.187 (inactive),0.936 (inactive),0.361 (inactive),0.513 (inactive),0.682 (inactive),0.173,-0.0326,0.0138 (inactive),0.175,0.693,-3.29 (inactive),,
COc1ccc(O[C@H]2C=C[C@@H](c3ccccc3)O[C@@H]2COC(=O)CCC(C)=NO[C@H](C)c2cn([C@H](CO)Cc3ccccc3)nn2)cc1,0.327 and 0.346,0.496 (inactive) and 1.83 (inactive),0.149 (inactive) and -0.116 (inactive),0.899 (inactive) and -0.413 (inactive),-1.31 (inactive) and -0.491 (inactive),0.581 (inactive) and 1.67 (inactive),0.521 (inactive) and 0.693 (inactive),-0.313 (inactive) and 0.596 (inactive),0.651 and 0.198,-0.252 and -0.188,0.31 (inactive) and 0.164 (inactive),0.238 and 0.548,-1.46 and -1.1,-5.26 (inactive) and -4.59 (inactive),,
COCn1c2ccccc2c2nnc(C(C)=O)nc21,-0.159 and -0.565,-1.93 (inactive) and -2 (inactive),-0.0104 (inactive) and 0.0255 (inactive),-2.39 (inactive) and -2.01 (inactive),-0.907 (inactive) and -0.576 (inactive),0.204 (inactive) and -0.16 (inactive),-1.12 (inactive) and -1.17 (inactive),-1.07 (inactive) and -1.34 (inactive),-0.261 and -0.35,-0.0095 and -0.065,-0.0478 (inactive) and 0.199 (inactive),-0.392 and -0.333,-1.12 and -1.29,0.732 (inactive) and 0.896 (inactive),,
CO[C@@H]1C=CCC(=O)N2CCC[C@H]2C(=O)OC[C@H](C)C(=O)OC[C@H]1C,0.445,-0.774 (inactive),-0.694 (inactive),0.634 (inactive),-0.72 (inactive),0.134 (inactive),1.08 (inactive),0.858 (inactive),0.312,0.0595,0.28 (inactive),0.612,0.471,-0.499 (inactive),,
CO[C@H]1COC(=O)CC=C[C@@H](C)COC(=O)[C@H](CCSC)NC(=O)CC=C[C@@H]1C,-0.591 and 0.597,-0.92 (inactive) and -2.28 (inactive),-0.473 (inactive) and 1.67 (inactive),0.177 (inactive) and 0.0636 (inactive),0.0821 (inactive),-0.177 (inactive) and -0.642 (inactive),0.277 (inactive) and 0.719 (inactive),-1.27 (inactive) and 0.0985 (inactive),-0.0162 and 1,0.266 and 0.0623,0.218 (inactive) and 0.322 (inactive),0.421 and 0.562,-1.51 and -0.356,-0.947 (inactive) and -0.902 (inactive),,
CCOC(=O)[C@H](CC(C)C)NC(=O)CCC1CC(OC(=O)NCc2cccc3ccccc23)CC2(CCCC(COC(=O)NCc3ccccc3)O2)O1 (some centres not stated),0.928,-1.76 (inactive),1.06 (inactive),-0.621 (inactive),-0.0326 (inactive),-0.527 (inactive),-0.482 (inactive),-0.102 (inactive),0.588,-0.125,-0.17 (inactive),0.374,-1.8,-2.88 (inactive),,
O=C(NN=C1C[C@@H](O)[C@@H](O)[C@@H]2[C@@H]3C(=O)N(Cc4ccc5c(c4)OCO5)C(=O)[C@@H]3CC[C@H]12)OCc1ccccc1,-0.0124,0.0375 (inactive),-0.203 (inactive),-1.62 (inactive),-0.437 (inactive),0.273 (inactive),0.883 (inactive),1.4 (inactive),-0.2,0.106,0.974 (inactive),0.222,0.228,0.0311 (inactive),,
CC(CO)N1C(=O)[C@@H]2C3C(=O)OCCC=C[C@H]3OC23C=CCN(CCN2CCOCC2)C(=O)[C@@H]13 (some centres not stated),-0.437 and 0.303,0.401 (inactive) and 0.191 (inactive),-1.45 (inactive) and -0.517 (inactive),-1.07 (inactive) and -2.08 (inactive),0.0405 (inactive) and 0.0809 (inactive),0.819 (inactive) and -0.631 (inactive),-0.831 (inactive) and -0.259 (inactive),-0.839 (inactive) and -0.358 (inactive),-1.03 and -0.76,0.16 and 0.219,-0.163 (inactive) and 0.286 (inactive),-0.0259 and 0.321,-0.195 and 0.513,-6.39 (inactive) and -7.63 (inactive),0.079 (inactive) and 0.456 (inactive),-0.204 (inactive) and 0.371 (inactive)
C[C@@H]1CC[C@H]2C(=O)N3[C@@H](CC[C@@H](C)[C@@H]3c3ccc(-c4ccco4)cc3)C(=O)N2[C@H]1c1ccc(-c2ccco2)cc1,-0.458 and 0.764,0.666 (inactive) and -1.56 (inactive),-0.316 (inactive) and 1.14 (inactive),-1.48 (inactive) and -7.32 (inactive),0.143 (inactive),0.43 (inactive) and -0.546 (inactive),0.0111 (inactive) and 0.845 (inactive),-0.0533 (inactive) and 0.0395 (inactive),0.136 and 1.2,-0.0559 and 0.217,1.47 (inactive),0.827 and 0.789,0.376 and 0.75,-1.46 (inactive) and 0.517 (inactive),,
